From PubChem BioAssay
A selection: hits, their analogues and other compounds. The true share with any hit is near 12%.
Sm TGR block: qHTS Assay for the Inhibitors of Schistosoma Mansoni Peroxiredoxins; Schistosoma mansoni thioredoxin glutathione reductase (TGR), Q962Y6; Potency, µM (top dose mostly 114 µM), for inactives: at the top dose activity change, negative = inhibition, actives largely listed as inhibitors; purified TGR, DTNB reduction, TNB absorbance 405 nm; 360,000 compounds, 3% hits; note: % is set by controls: 0 for no effect and ±100 for the full control effect; nearly all actives have a fitted effect of over 60% in size
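Kinetic colorimetric format: TGR-catalysed, NADPH-driven DTNB reduction monitored via TNB absorbance. Enzyme dispensed at 20 nM; compound exposure 15 min at room temperature before reaction start.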
Pf growth 96h: Primary qHTS for delayed death inhibitors of the malarial parasite plastid, 96 hour incubation. AID 504834, 2011. 320,000 compounds, 6.9% hits. Potency, µM (titrated, usually from 28.7 µM), for inactives: at the highest dose activity change, negative = inhibition, most hits filed as inhibitors. P. falciparum luciferase reporter growth, 96 h; note: % is set by controls: 0 for no effect and ±100 for the full control effect
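Infected RBCs, 2% Hct / 0.05% parasitemia final; luciferase-reporter P. falciparum; cpd 96 h, 37 C, 5% CO2; luciferase detection reagent; luminescence.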
SARS PLpro yeast: qHTS of Yeast-based Assay for SARS-CoV PLP; 330,000 compounds, 0.19% hits; S. cerevisiae expressing SARS-CoV PLpro, growth rescue; AID 485353, 2010; Potency, µM (highest dose often 32.9 µM), for inactives: at the top dose activity, positive = growth rescue, most hits filed as activators; calls by dose curve; note: 0% is about no effect; nearly all actives have a fitted effect of over 55% in size
Pf growth 48h: Primary qHTS for delayed death inhibitors of the malarial parasite plastid, 48 hour incubation. P. falciparum luciferase growth in erythrocytes, 48 h. Potency, µM (titrated, usually from 28.7 µM), for the others: at the top dose activity change, negative = inhibition, usual class: inhibitors. 310,000 compounds, 5.9% hits. AID 504832, 2011; note: % is set by controls: 0 for no effect and ±100 for the full control effect
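A one-generation exposure of luciferase-tagged malaria parasites in RPMI 1640/Albumax erythrocyte culture, 37 C and 5% CO2. Inhibition is inferred from decreased luminescence after adding detection reagent.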
The depositor's hits bear a star; ? = inconclusive; · = no result shown. Unless noted, calls come from the whole dose curve; as a rule, active = well fitted curve in the direction sought with a large enough effect; inconclusive = small, poorly fitted or top-dose-only effect, or another doubt; inactive = no such curve, though single readings can be large; an effect the other way counts as inactive or inconclusive. Potency is the fitted concentration of half-maximal effect.

SMILES | Sm TGR block | Pf growth 96h | SARS PLpro yeast | Pf growth 48h
NC(=O)COc1ccc(-c2noc(COc3ccc(Cl)cc3)n2)cc1 | -4% | · | · | ·
CCOC(=O)c1ccccc1NC(=O)c1sc2ncn(CC)c(=O)c2c1C | 3% | · | · | ·
Cc1c(N=C2C=C(Br)C(=O)C(Br)=C2)c(=O)n(-c2ccccc2)n1C | 2.8µM* | ? | -2% | -14%
O=C(Nc1cccc(Cl)c1)c1cc(S(=O)(=O)N2CCCc3ccccc32)ccc1F | -3% | · | · | ·
COc1ccc(C2=NN(S(=O)(=O)c3ccccc3)C(c3ccccc3)C2)cc1 (configuration not stated) | 18% | 6.6µM* | 0% | ?
COc1ccc(NC(=O)COC(=O)c2ccc([N+](=O)[O-])o2)cc1Cl | 25µM* | 11% | -11% | -10%
COc1ccc(C(=O)CN2C(=O)N(c3cc(C)cc(C)c3)S(=O)(=O)c3ccccc32)cc1 | 1% | · | · | ·
CCCC(=O)Nc1nc(C)c(-c2csc(Nc3ccccc3C)n2)s1 | 4% | ? | -7% | 12µM*
Cc1ccc(OCc2nnc(SCC(N)=O)n2N)cc1 | 9% | 31% | 0% | 22%
COC(=O)C1=C(CN2CCSCC2)NC(=O)NC1c1cc(C)ccc1C (configuration not stated) | -14% | 29% | 2% | ?
CCOC(=O)c1cn(CC)c2ccc(S(=O)(=O)N3CC(C)CC(C)C3)cc2c1=O (configuration not stated) | -6% | 69% | 5% | 2%
COc1ccc(O)c(/C=N/NC(=O)c2ccc(OCc3cccc(Br)c3)cc2)c1 | 0% | 11% | -4% | 1.7µM*
Nc1cc(=O)[nH]c(SCC(=O)N2CCN(S(=O)(=O)c3ccc4ccccc4c3)CC2)n1 | 1% | -16% | -2% | 10%
CCCCCOc1ccccc1CN1C(=O)C(=O)c2cc(C)ccc21 | -17% | · | · | ·
COC(=O)CCCC(=O)NC(C)c1cnn(-c2ccccc2C)c1C (configuration not stated) | -8% | 13µM* | 0% | 24%
COC(=O)c1ccc(C)c(NC(=O)c2ccc(CN3CCc4ccccc4C3)cc2)c1 | 0% | 9.3µM* | -1% | -7%
COc1ccc(CSc2nc3ccncc3n2CC(=O)Nc2cc(C)cc(C)c2)cc1 | -14% | · | · | ·
O=S(=O)(c1cc(F)ccc1F)N1CCC2(CC1)OCCN2S(=O)(=O)c1cccs1 | -16% | ? | -3% | ?
CCC1CCCCN1CCCNC(=O)c1ccc2c(c1)N(Cc1ccc(Cl)cc1)C(=O)c1ccccc1S2(=O)=O (configuration not stated) | 4% | · | · | ·
O=C(CNC(=O)c1ccccc1)OCc1cc(=O)n2ccsc2n1 | 7% | · | · | ·
O=[N+]([O-])c1ccccc1S(=O)(=O)N1CCSCC1 | -22% | -4% | -13% | -20%
Cc1nnc(SC(C)C(=O)Nc2ccc3ccccc3c2)n1C (configuration not stated) | -4% | -6% | -18% | -18%
CCc1ccc(C2C(C(C)=O)=C(C(=O)OC)Nc3nnnn32)cc1 (configuration not stated) | -20% | 5.2µM* | 17% | -17%
CC[N+](CC)(CC)CCC(O)(c1ccccc1)C1CCCCC1 (configuration not stated) | -4% | 10µM* | 7% | 6.6µM*
O=c1c2ccccc2nc(COc2ccccc2)n1/N=C/c1ccco1 | 40µM* | -6% | -7% | 118%
Cc1ccc(S(=O)(=O)N2CCC(c3nc4c(nnn4Cc4ccccc4)c(=O)[nH]3)CC2)cc1 | · | 29% | 1% | 12µM*
Cc1ccc(C)c(N2CCN(C(=O)CCn3c(=O)[nH]c4ccccc4c3=O)CC2)c1 | -2% | · | · | ·
O=c1[nH]c(=O)n(Cc2ccco2)c(O)c1C=NCc1ccco1 | 25µM* | 26% | 0% | ?
O=C(O)c1ccccc1C(=O)Nc1cccc([N+](=O)[O-])c1 | 1% | 14% | 1% | ?
CNCc1c(OCc2ccc(F)cc2)ccc2ccccc12 | · | ? | -1% | 15µM*
